Test results taken from PubChem BioAssay AID463173 (ICCB-Longwood Screening Facility, Harvard Medical School, 2010).
Screen size: about 52,000 compounds; about 4,300 (8.3%) were called active. Cut-off read from the data, not from the text of the source: active = survival mostly below about 52% (no sharp cut-off); inactive = mostly above about 56%. The list comes from a sample in which actives are over-represented; it also holds similar structures and randomly drawn compounds.

tested on: DeltatarO mutant; assay: growth inhibition of S. aureus wild type versus tarO mutant, primary screen, teichoic acid synthesis inhibitors, RN4220, OD600 (AID 463173); details: OD600, 18 h, hits give low values, screened at 18.75 µg/mL (by protocol)

| Structure (SMILES) | survival |
| --- | --- |
| O=C(NCCc1ccccc1)c1ccc2c(c1)N(Cc1ccc(Cl)cc1)C(=O)c1ccccc1S2(=O)=O | 89% (inactive) |
| O=C1C2C3c4ccccc4C(c4ccccc43)C2C(=O)N1C(CO)(CO)CO (stereo not given) | 102% (inactive) |
| Cc1oc(-c2ccccc2F)nc1CSc1nnc(C)n2c1cc1occc12 | 74% (inactive) |
| O=C(Cn1nc(-c2ccc(Cl)cc2)c2ccccc2c1=O)Nc1cccc(Br)c1 | 28% (active) |
| Cc1ccc(N(C)C(=O)c2sc3nc4n(c(=O)c3c2C)CCCC4)cc1C | 64% (inactive) |
| C#CCN1CCc2cc(OC)c(OC)cc2C1C (stereo not given) | 101% (inactive) |
| CCCc1ccc(OCc2ccc(C(=O)Nc3ccccc3C(=O)OC)o2)cc1 | -2% (active) |
| CCc1ccc(CN(C(=O)Nc2cccc(Cl)c2)c2ccccn2)cc1 | 94% (inactive) |
| Cc1cc(NC(=O)CCNS(=O)(=O)c2ccc3c(c2)CCCC(=O)N3)ccc1Br | 76% (inactive) |
| COc1cc(NC(=O)c2cccc3c2C(=O)N(C2CCCCC2)C3)cc(OC)c1 | 90% (inactive) |
| CCCOc1ccc(CN(C(=O)c2cc(=O)c3ccc(C)cc3o2)C2CCS(=O)(=O)C2)cc1 (stereo not given) | 36% (active) |
| Fc1ccc(-n2cc(-c3ccccc3)c3c(NC4CCCCC4)ncnc32)cc1 | 85% (inactive) |
| Cc1cc(Br)cc(C)c1OCC(=O)Nc1ccc(S(=O)(=O)Nc2ncccn2)cc1 | 56% (inactive) |
| Cc1ccc(C)c(OCc2nc3ccccc3n2C)c1 | 59% (inactive) |
| O=C(COc1ccccc1)Nc1nnc(S(=O)(=O)N2CCCCCC2)s1 | 79% (inactive) |
| CCOc1ccc(N(CC)S(=O)(=O)c2cc(Br)cc3c2N(C(C)=O)C(C)C3)cc1 (stereo not given) | 60% (inactive) |
| CC(=O)N1CCc2cc(Br)cc(S(=O)(=O)CCC(=O)N3CCN(c4ccccc4)CC3)c21 | 53% (active) |
| COc1cccc(NC(=O)C2CCCN2S(=O)(=O)c2ccc3c(c2)n(C)c(=O)c(=O)n3C)c1 (stereo not given) | 87% (inactive) |
| Cc1ccccc1NC(=O)Cn1c(=O)n(Cc2ccccc2)c(=O)c2sc3ccccc3c21 | 65% (inactive) |
| Cc1ccc(C(=O)Nc2nnc(S(=O)(=O)N(C)Cc3ccc(F)cc3)s2)cc1 | 60% (inactive) |
| CCOC(=O)c1noc2nc(C)n(Cc3cccc(C#N)c3)c(=O)c12 | 87% (inactive) |
| Cc1nc2cc(C(=O)O)ccc2n1-c1ccc(C(C)C)cc1 | 68% (inactive) |
| CC(=O)N1c2ccccc2C(C)(c2ccc(C)cc2)CC1(C)C (stereo not given) | -4% (active) |

| Structure (SMILES) | survival |
| --- | --- |
| COCCN1C(=O)c2oc3ccc(C)cc3c(=O)c2C12C(=O)N(C)c1ccccc12 (stereo not given) | 45% (active) |
| Cc1c(C(=O)N(Cc2ccc(N(C)C)cc2)C2CCS(=O)(=O)C2)oc2ccccc12 (stereo not given) | 42% (active) |
| O=S1(=O)CCC(NCc2ccccc2)C1 (stereo not given) | 89% (inactive) |
| CCc1ccccc1N=C1SCC(=O)N1C | 88% (inactive) |
| COc1ccc(S(=O)(=O)N2CCN(c3cccc(C)c3C)CC2)c2ccccc12 | 152% (inactive) |
| COc1ccc(NC(=O)CSc2nc(-c3ccco3)cc(C(F)(F)F)n2)cc1Cl | 38% (active) |
| Cc1cc(C)c(NC(=O)CSc2nccn2-c2cccc(Cl)c2)c(C)c1 | 73% (inactive) |
| CC(C)(C)Sc1ccc(SC#N)s1 | 1% (active) |
| COc1ccc(CNC(=O)c2c3c(nc4ccccc24)C(=O)N(C2CCCCC2)C3)c(OC)c1 | 32% (active) |
| COc1ccccc1OCCn1c(C(C)Oc2ccccc2)nc2ccccc21 (stereo not given) | 66% (inactive) |
| COc1ccc2c(C)cc(SCC(=O)Nc3nsc(-c4ccccc4C)n3)nc2c1 | 35% (active) |
| Cc1nn(C(C)(C)C)c(OC(=O)c2c(F)cccc2F)c1Sc1ccccc1 | 127% (inactive) |
| CCc1cccc(NC(=O)c2c(C)oc3ncnc(N4CCCCC4)c23)c1 | 54% (inactive) |
| Cc1ccc(NC(=O)CN2CCCN(Cc3cc(C)ccc3C)S2(=O)=O)c(Cl)c1 | 81% (inactive) |
| Cc1nc2sc(C(=O)N(C)c3ccccc3)c(NC(=O)c3ccccc3Cl)c2c(C)c1C | 57% (inactive) |
| O=C(Nc1cccc(F)c1)c1ccc2oc(=O)n(Cc3ccccc3)c2c1 | 70% (inactive) |
| O=C(COc1ccccc1Cl)Nc1nnc(S(=O)(=O)N2CCCCCC2)s1 | 70% (inactive) |
| Cc1ccc(S(=O)(=O)c2nc(-c3ccc(F)cc3)oc2SCC(=O)NC2CCCCC2)cc1 | 149% (inactive) |
| CC(=O)c1cc2c(cc1N/C(=N/S(=O)(=O)c1ccccc1)c1ccc(Cl)cc1)OCO2 | 0% (active) |
| CCOC(=O)c1cc(C)n(CC2CCC(C(=O)Nc3ccc(C(=O)OC)cc3)CC2)c1C (stereo not given) | 69% (inactive) |
| CCOc1ccc(N(C(=O)c2ccc(Cl)cc2)S(=O)(=O)c2ccc3c(c2)n(C)c(=O)n3C)cc1 | 37% (active) |
| COc1cc(NC(=O)C2CCCN(S(=O)(=O)c3ccc4c(c3)CCCC(=O)N4)C2)cc(OC)c1 (stereo not given) | 94% (inactive) |
| COc1ccc(C(=O)Nc2cc(C)c(O)c(-c3nc4ccccc4s3)c2)cc1OC | 51% (inactive) |

| Structure (SMILES) | survival |
| --- | --- |
| CCOc1cccc2cc(-c3nc(-c4ccccc4C)no3)c(=O)oc12 | 76% (inactive) |
| COc1ccccc1NC(=O)c1c(NCc2sccc2C)sc2c1CCCCC2 | 85% (inactive) |
| CCC1=Nc2cc(C(=O)NC3CCC(C)CC3)ccc2Sc2ccc(C)cc21 (stereo not given) | 39% (active) |
| CCOC(=O)c1ccccc1NC(=O)Cn1nnc2sc3c(c2c1=O)CCCC3 | 63% (inactive) |
| O=C(Nc1ccc2oc(-c3ccc4ccccc4c3)nc2c1)c1cccc(Cl)c1Cl | 63% (inactive) |
| O=C(Nc1nc2c(F)cc(F)cc2s1)c1ccc2c(c1)OCCO2 | 85% (inactive) |
| Cc1ccc(CNC(=O)CN2C(=O)CSc3c2c(C)nn3-c2ccccc2)cc1 | 89% (inactive) |
| Cc1ccc(NC(c2cccc(Cl)c2)c2nnc(-c3ccccc3)o2)cc1F (stereo not given) | 99% (inactive) |
| O=C(O)c1cc(NC2(c3ccccc3)C(=O)c3ccccc3C2=O)ccc1Cl | 87% (inactive) |
| CC(C)NC(=O)c1ccc(Cn2c(SCc3ccc(F)cc3)nc3cccnc32)cc1 | 55% (inactive) |
| Cc1cc(OCC(=O)N2CCC(c3nc4ccccc4s3)CC2)ccc1Cl | 23% (active) |
| Cc1ccc(C2C=C(c3ccc(F)cc3)Nc3nc(CCCO)nn32)cc1 (stereo not given) | 53% (inactive) |
| Cc1ccc(C(=O)CC2(O)C(=O)N(Cc3ccccc3F)c3ccccc32)cc1 (stereo not given) | 60% (inactive) |
| COc1cccc(Nc2nc3cc(Cl)c(Cl)cc3nc2-n2nc(C)cc2C)c1 | 98% (inactive) |
| Cc1ccc(-c2nc(CCNC(=O)C(=O)Nc3ccc(C)cc3C)cs2)cc1 | 66% (inactive) |
| COc1ccc(-c2nc3scc(CCNS(=O)(=O)c4cccs4)n3n2)cc1 | 6% (active) |
| CCCCOc1cccc(C(=O)N(Cc2ccc(Cl)cc2)C2CCS(=O)(=O)C2)c1 (stereo not given) | 54% (inactive) |
| O=C(CSC1=Nc2ccccc2C2=NC(CCC(=O)NC3CCCCC3)C(=O)N12)Nc1cccc(Cl)c1 (stereo not given) | 112% (inactive) |
| COc1ccc(OC)c(S(=O)(=O)Nc2cccc(-c3ccc(N4CCCCC4)nn3)c2)c1 | 83% (inactive) |
| Cc1ccc(NC(=O)CCn2c(=O)c3cccn3c3ccccc32)cc1C | 46% (active) |
| CCc1cccc(C)c1NC(=O)Cn1ccn(Cc2ccc(Cl)cc2)c(=O)c1=O | 41% (active) |
| COC(=O)c1cc2sc(C)cc2n1Cc1ccccc1 | 95% (inactive) |
| CCOC(=O)c1sc(NC(=O)c2cc(-c3ccc(F)cc3)on2)c(C(=O)OCC)c1C | 65% (inactive) |

| Structure (SMILES) | survival |
| --- | --- |
| CCN(CC)S(=O)(=O)c1ccc2c(c1)nc(CN(C)C(=O)c1cccc(Cl)c1)n2C | 71% (inactive) |
| NC(=O)CSc1nc(-c2ccccc2)nc2c1CCCC2 | 88% (inactive) |
| O=C(NC12CC3CC(CC(C3)C1)C2)c1ccco1 | 72% (inactive) |
| COc1ccc(OC)c(NC(=O)Cc2c(C)n(C(=O)c3ccc(Cl)cc3)c3ccc(OC)cc23)c1 | 74% (inactive) |
| COc1cccc(-c2cn3c(n2)sc2cc(C(=O)NCCc4ccccc4)ccc23)c1 | 38% (active) |
| CC(=O)Nc1ccccc1-c1nc2ccccc2n(CC(=O)c2ccc(C)c(C)c2)c1=O | 104% (inactive) |
| CCN(CC)S(=O)(=O)c1nnc(NC(=O)c2ccc(C)cc2)s1 | 63% (inactive) |
| CCOC(=O)c1ccc(N2C(=O)c3n[nH]c(-c4cccs4)c3C2c2cccc(O)c2)cc1 (stereo not given) | -5% (active) |
| O=C(CCc1nc2cccnc2n1Cc1ccccc1)NCc1cccc(Cl)c1 | 51% (active) |
| CCOc1ccccc1CNC(=O)CCCn1nc(C)c2sc3ccccc3c2c1=O | 85% (inactive) |
| CCc1ccccc1NC(=O)c1ccc2c(c1)N(Cc1cccc(Cl)c1)C(=O)c1ccccc1S2(=O)=O | 81% (inactive) |
| CC1=C(C(N)=O)C(c2cccc(Br)c2)n2nc(SCc3ccccc3)nc2N1 (stereo not given) | 76% (inactive) |
| COc1cc(OC)cc(C(=O)Nc2c(C(=O)Nc3ccc(F)cc3)oc3ccccc23)c1 | 62% (inactive) |
| Cn1nc(C(=O)Nc2ccc(F)c(Cl)c2)c2c1-c1ccccc1S(=O)(=O)C2 | 90% (inactive) |
| CS(=O)(=O)c1ncc(Cl)c(C(=O)Nc2c(C(=O)Nc3ccccc3)oc3ccccc23)n1 | 55% (inactive) |
| O=C(CSc1nc2c([nH]c3ccccc32)c(=O)n1-c1ccccc1)Nc1cccc(C(F)(F)F)c1 | -4% (active) |
| CCN(CC)C(=O)Cn1c(=O)n(-c2ccc(Cl)cc2)c(=O)c2c3c(sc21)CCCCC3 | 89% (inactive) |
| COc1ccc(C2CC(=O)Nc3c2c(C)nn3-c2nncc(-c3ccc(C)cc3)n2)c(OC)c1OC (stereo not given) | 83% (inactive) |
| COc1cccc(-n2c(-c3cccc(F)c3)nc3c(cnn3-c3ccc(C)cc3)c2=O)c1 | 76% (inactive) |
| O=C(c1ccccc1F)N1CCC(c2nc3c(nnn3Cc3cccc(F)c3)c(=O)[nH]2)CC1 | 47% (inactive) |
| COc1ccc(Cc2nc3ccc(C(=O)NCCc4ccc(OC)c(OC)c4)cc3o2)cc1 | 77% (inactive) |
